For test [1], the target named is Regulator of G-protein signaling 16 (Homo sapiens) (UniProt O15492). Kind of test: modulators of RGS–Galpha-o binding, primary screen, biochemical, multiplexed beads, flow cytometry, RGS4/7/8/16/19 (AID 1504).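 Also: fluorescently labeled Galpha-o bound to GDP with aluminium fluoride binding biotinylated RGS beads.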 To be noted: multiplexed bead flow cytometry, measured here: RGS16 interaction, at 10 µM.
Test [2] has as its target Regulator of G-protein signaling 19 (Homo sapiens) (UniProt P49795). Described as above. Particulars: multiplexed bead flow cytometry, measured here: RGS19 interaction, at 10 µM.
Test [3] addresses Regulator of G-protein signaling 7 (Homo sapiens) (UniProt P49802). The description is as above. To be noted: multiplexed bead flow cytometry, measured here: RGS7 interaction, at 10 µM.
The target in test [4] is Regulator of G-protein signaling 8 (Homo sapiens) (UniProt P57771). Described as above. To be noted: multiplexed bead flow cytometry, measured here: RGS8 interaction, at 10 µM.
The nature of test [5]: disruption of biotin probe capture by avidin, counter-screen for RGS protein interaction modulators, biochemical, flow cytometry, bead-based (AID 1783;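 active = inhibition above 50%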;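 also: median green fluorescence of gated singlet beads compared with DMSO control wells; 0% = DMSO wells and 100% = complete loss of bead fluorescence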). To be noted: streptavidin beads, fluorescein-biotin binding; at 10 µM, stronger effect = higher value.
In test [6] the target is Guanine nucleotide-binding protein G(o) subunit alpha (Homo sapiens) (UniProt P09471). Description: RGS8-Galphao binding modulators, confirmation, biochemical, multiplexed bead flow cytometry, single concentration (AID 1836; in the data active = binding response below about 72% or above about 130%; inactive = in between;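 also: Galphao activated as GDP AlF4 complex before binding bead RGS8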). To be noted: bead-based flow cytometry RGS8-Galphao binding, fluorescence; at 10 µM; actives lie on both sides.
Guanine nucleotide-binding protein G(o) subunit alpha (Homo sapiens), sequence (P09471 whole entry, looked up): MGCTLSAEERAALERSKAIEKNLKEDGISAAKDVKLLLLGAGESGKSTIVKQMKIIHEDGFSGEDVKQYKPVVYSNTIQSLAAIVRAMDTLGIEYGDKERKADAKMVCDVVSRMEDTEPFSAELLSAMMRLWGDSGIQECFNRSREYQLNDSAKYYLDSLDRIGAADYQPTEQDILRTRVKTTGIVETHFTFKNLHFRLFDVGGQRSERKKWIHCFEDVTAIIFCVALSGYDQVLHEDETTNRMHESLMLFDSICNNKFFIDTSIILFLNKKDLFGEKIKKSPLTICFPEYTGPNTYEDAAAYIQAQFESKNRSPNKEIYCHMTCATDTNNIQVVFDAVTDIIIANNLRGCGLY
The target is the same in test [7]. Description: RGS7-Galphao binding modulators, confirmation, biochemical, multiplexed bead flow cytometry, single concentration (AID 1837; in the data active = response below about 75% or above about 130%; inactive = in between;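 also: fluorescent Galphao activated with GDP and aluminum fluoride binding bead-coupled RGS7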). Particulars: bead-based flow cytometry RGS7-Galphao binding; at 10 µM; actives lie on both sides.
In test [8] the target is Regulator of G-protein signaling 16 (Homo sapiens) + Guanine nucleotide-binding protein G(o) subunit alpha (Homo sapiens) (UniProt O15492+P09471). Kind of test: modulators of RGS16-Galphao protein binding, confirmation, biochemical, single concentration, multiplexed bead flow cytometry (AID 1838).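 Also: Galphao activated as the GDP aluminium fluoride complex binding bead-coupled RGS16.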 Particulars: bead-based flow cytometry, at 10 µM, actives lie on both sides.
Regulator of G-protein signaling 16 (Homo sapiens) + Guanine nucleotide-binding protein G(o) subunit alpha (Homo sapiens), sequence (O15492 whole entry, looked up): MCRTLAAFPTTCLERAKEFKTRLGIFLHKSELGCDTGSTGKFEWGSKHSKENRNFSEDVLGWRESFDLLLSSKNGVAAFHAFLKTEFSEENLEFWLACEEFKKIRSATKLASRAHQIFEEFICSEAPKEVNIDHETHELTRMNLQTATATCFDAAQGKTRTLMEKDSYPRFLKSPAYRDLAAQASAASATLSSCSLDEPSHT
Regulator of G-protein signaling 16 (Homo sapiens) + Guanine nucleotide-binding protein G(o) subunit alpha (Homo sapiens), sequence (P09471 whole entry, looked up): as the sequence (P09471 whole entry, looked up) above

Test [9] concerns the target Guanine nucleotide-binding protein G(o) subunit alpha (Homo sapiens) (UniProt P09471). Kind of test: modulators of RGS4-Galphao protein binding, confirmation, biochemical, single concentration, multiplexed bead flow cytometry (AID 1840; in the data active = binding response below about 74% or above about 130%; inactive = in between). To be noted: at 10 µM, actives lie on both sides.
The target of test [10] is Guanine nucleotide-binding protein G(o) subunit alpha (Homo sapiens) + Regulator of G-protein signaling 19 (Homo sapiens) (UniProt P09471+P49795). Description: regulators of RGS19-Galphao binding, confirmation, biochemical, single point, multiplexed bead flow cytometry (AID 1841; in the data active = response below about 50% or above about 160%; inactive = in between;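 also: 100% = no compound control and 0% = blank background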). Particulars: bead-based flow cytometry RGS19-Galphao binding; at 10 µM; actives lie on both sides.
Guanine nucleotide-binding protein G(o) subunit alpha (Homo sapiens) + Regulator of G-protein signaling 19 (Homo sapiens), sequence (P09471 whole entry, looked up): as above
Guanine nucleotide-binding protein G(o) subunit alpha (Homo sapiens) + Regulator of G-protein signaling 19 (Homo sapiens), sequence (P49795 whole entry, looked up): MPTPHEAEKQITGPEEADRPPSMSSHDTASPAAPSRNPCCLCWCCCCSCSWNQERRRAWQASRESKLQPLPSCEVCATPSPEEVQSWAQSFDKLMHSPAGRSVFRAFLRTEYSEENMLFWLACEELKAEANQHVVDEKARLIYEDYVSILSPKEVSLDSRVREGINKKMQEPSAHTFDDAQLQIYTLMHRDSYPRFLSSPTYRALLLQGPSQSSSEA

Test [11] is described as follows: yeast TOR pathway RPL19A-GFP modulators, primary screen, cell-based, S. cerevisiae, multiplex flow cytometry (AID 1862; in the data active = percent of DMSO control GFP below about 86%;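 also: lower values mimic rapamycin by blocking the RPL19A rise seen in DMSO cells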). Particulars: S. cerevisiae RPL19A-GFP strain, flow cytometry fluorescence, 3 h; at 10 µM; stronger effect = lower value.
Test [12] in a line: modulators of MEP2-GFP levels in yeast, primary screen, S. cerevisiae, multiplex flow cytometry (AID 1867;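 active = GFP response, as percent of the DMSO control, above the screen-wide mean plus 3 SD, about 139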;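 also: median GFP channel fluorescence of barcode-gated MEP2-GFP cells measured by flow cytometry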). To be noted: S. cerevisiae MEP2-GFP strain, 3 h, at 10 µM, stronger effect = higher value, 100% means same as DMSO wells.
The nature of test [13]: modulators of CIT2-GFP expression in yeast, primary screen, S. cerevisiae, GFP fusion, multiplex flow cytometry (AID 1870;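 active = percent response above a set limit, the screen-wide mean plus 3 SD, cut at about 130% in these data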;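 also: barcoded CIT2-GFP strain pooled with four other GFP strains with rapamycin as positive control; median GFP fluorescence per well over plate mean of DMSO wells so 100% = DMSO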). To be noted: 3 h, at 10 µM, stronger effect = higher value.
Test [14] can be described thus: modulators of LAP4-GFP expression in yeast, primary screen, S. cerevisiae, multiplex flow cytometry (AID 1873;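 active = GFP signal, as percent of the solvent control, above the screen mean plus 3 SD, about 149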). Particulars: 3 h, at 10 µM, stronger effect = higher value.
A short description of test [15]: modulators of AGP1-GFP expression in yeast TOR pathway, primary screen, cell-based, multiplex flow cytometry, S. cerevisiae (AID 1887;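 active = GFP signal above the screen-wide mean plus 3 SD, that is over about 124.5% of the solvent control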;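 also: AGP1-GFP fusion strain of S. cerevisiae within a five-strain barcoded multiplex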). To be noted: 3 h, at 10 µM, stronger effect = higher value.
Test [16] can be described thus: RPL19A-GFP modulators, yeast TOR pathway, confirmation, cell-based, S. cerevisiae, flow cytometry, cherry picks, mother/daughter gates (AID 2270;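 active = GFP response below 50% of the DMSO control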). Particulars: S. cerevisiae RPL19A-GFP strain, 3 h, at 10 µM, stronger effect = lower value, 100 = same GFP as DMSO wells.
Test [17] in a line: LAP4-GFP expression modulators in yeast, confirmation, cell-based, cherry picks, flow cytometry, mother/daughter gates (AID 2271;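 active = GFP response above 150% of the DMSO control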;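 also: ratio of sample to DMSO plate mean so 100% equals DMSO level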). Particulars: S. cerevisiae LAP4-GFP strain, 3 h, at 10 µM, stronger effect = higher value, 100 means same as DMSO control.
A short description of test [18]: modulators of MEP2-GFP levels in yeast, confirmation, S. cerevisiae, flow cytometry GFP, cherry picks (AID 2272;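 active = GFP response above 150% of the DMSO control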;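 also: ratio of well signal to plate DMSO mean so 100% equals DMSO level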). To be noted: S. cerevisiae MEP2-GFP strain, 3 h, at 10 µM, stronger effect = higher value.
A short description of test [19]: modulators of CIT2-GFP expression in yeast, confirmation, S. cerevisiae, GFP fusion, cherry picks, mother/daughter gates (AID 2274;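 active = GFP response above 150% of the DMSO level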). To be noted: S. cerevisiae CIT2-GFP strain, flow cytometry, 3 h, at 10 µM, stronger effect = higher value.
The nature of test [20]: inhibitors of CD8+ T cell-vesicle binding, pilot screen, LFA-1/ICAM-1 modulator project, MLPCN validation set, flow cytometry (AID 2523;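 active = response below a set limit, under 55% cells CD8-positive and vesicle-bound, and CD8 cells' 90th-percentile brightness under 279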;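 as to vesicle binding response: mean PE anti-B7-1 fluorescence of CD8+ cells relative to row control; 100% = QL9-loaded vesicles with DMSO vehicle in the same plate row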). Particulars: 2C mouse CD8+ T cells, at 7 µM, stronger effect = lower value; double positive events: measured here: CD8+/vesicle+ event percentage.
Setting [21] is: measured here: daughter cell gate.
Setting [22] is: measured here: mother cell gate.
Where [23] appears, read: measured here: daughter cell gate response.
The mark [24] stands for this setting: measured here: mother cell gate response.

Each structure is given as a SMILES string. Records with an inconclusive call do not appear. The list shows a part of the results. Active and inactive are the calls of the source. Rule as the data show it, unless noted: active = response below about 74% or above about 130%; inactive = in between.

Turning to `CCCCOC(=O)Cn1c(=N)n(CCN(CC)CC)c2ccccc21`, in test [1], the RGS16–Galpha-o binding response is 0%. In addition, the RGS19–Galpha-o binding response in test [2] is -255%. Moreover, the RGS7–Galpha-o binding response in [3] came out at 165%. Moreover, the RGS8–Galpha-o binding response in test [4] was found to be 127%. Besides, the inhibition in [5] was -1.7% (inactive). The binding response (% of control) in test [6] is 101% (inactive); in test [9], 97.5% (inactive). Also, the response (percent of control binding) was 95.7% (inactive) in test [7] and 101% (inactive) in test [10]. Besides, in test [8], the response (% of control binding) is 101% (inactive).
For `Cc1ccc(S(=O)(=O)NCC(=O)OCC(=O)N2CCc3ccccc32)cc1`, the RGS16–Galpha-o binding response in test [1] came out at 604%. Moreover, the RGS19–Galpha-o binding response in test [2] worked out at 93.8%. In addition, in test [3], the RGS7–Galpha-o binding response was 139%. In addition, the RGS8–Galpha-o binding response in test [4] turned out to be 117%. Further, the inhibition in test [5] was -1.7% (inactive). Further, the binding response (% of control) in [6] was 102% (inactive); in test [9], 99.7% (inactive). In addition, the response (percent of control binding) is 99.5% (inactive) in [7] and 97.4% (inactive) in test [10]. Moreover, in [8], the response (% of control binding) was 98.9% (inactive).
Regarding `Cc1ncoc1C(=O)NCCC(c1ccccc1)c1ccccc1`, the inhibition in test [5] was 0.1% (inactive). The figures for the binding response (% of control) in test [6] and in test [9] were 101% (inactive) and 103% (inactive), respectively. For the same compound, the response (percent of control binding) in test [7] was 110% (inactive); in [10], 111% (inactive). Moreover, in [8], the response (% of control binding) was 101% (inactive).
For the compound `CC(=O)Nc1nc(N(C)C)nc(N(C)C)n1`, the RGS16–Galpha-o binding response in test [1] is 28%. The RGS19–Galpha-o binding response in test [2] was found to be 162%. Also, the RGS7–Galpha-o binding response in test [3] was -0.2%. Further, the RGS8–Galpha-o binding response in test [4] was 25.1%. The inhibition in test [5] is 3.9% (inactive). The binding response (% of control) in test [6] is 100% (inactive); in test [9], 104% (inactive). For the same compound, the response (percent of control binding) in test [7] is 103% (inactive); in test [10], 109% (inactive). For the same compound, in test [8], the response (% of control binding) was 104% (inactive).
`O=c1[nH]cc(F)c(=O)[nH]1`: in test [11], the percent of DMSO control GFP was 90.9% (inactive). The GFP response vs DMSO is 119% (inactive) in test [12]; 77% (inactive) in [14]; 83.5% (inactive) in test [16]; 82.3% in [16] (setting [21]); 85.4% in test [16] (setting [22]); 101% (inactive) in [18]. Further, the percent response of DMSO control in test [13] is 127% (active). In addition, the GFP response, % of DMSO in [15] is 104% (inactive); in test [19], 88.5% (inactive); in test [19] (setting [21]), 87.3%; in [19] (setting [22]) it was 89.8%. In addition, the GFP response relative to DMSO is 90% (inactive) in test [17], 88.8% in test [17] (setting [23]) and 93% in test [17] (setting [24]). In addition, the double positive events in test [20] is 52.4%. For the same compound, in test [20], the vesicle binding response was 223% (inactive).
Compound `CCOC(=O)NNc1cc(C(F)(F)F)ccn1` displayed an RGS16–Galpha-o binding response in test [1] of 148%. Also, the RGS19–Galpha-o binding response in test [2] was determined as 84.9%. Moreover, in [3], the RGS7–Galpha-o binding response came to 66.9%. For the same compound, the RGS8–Galpha-o binding response in [4] is 133%. For the same compound, in test [5], the inhibition was -0.7% (inactive). For the same compound, the binding response (% of control) was 104% (inactive) in [6] and 102% (inactive) in test [9]. Also, the values for the response (percent of control binding) in [7] and in test [10] were 107% (inactive) and 109% (inactive), respectively. In addition, the response (% of control binding) in test [8] is 104% (inactive).
Regarding `O=C(Nc1ccccc1)OCc1cc(-c2ccc(Cl)cc2)on1`, the inhibition in [5] is 2.5% (inactive). The binding response (% of control) in test [6] is 107% (inactive); in test [9], 93.7% (inactive). Besides, the response (percent of control binding) was 88.4% (inactive) in [7] and 55.4% (inactive) in test [10]. The response (% of control binding) in [8] was 107% (inactive).
Take `N#C/C(C(N)=O)=c1/ccc2c(c1)N1C3=C(CCCC3)CC3CCCCC31N=2` (stereo unspecified): the percent of DMSO control GFP in test [11] is 104% (inactive). In addition, the GFP response vs DMSO is 113% (inactive) in [12]; 170% (active) in test [14]; 92.7% (inactive) in test [16]; 88.8% in test [16] (setting [21]); 93.3% in test [16] (setting [22]); 101% (inactive) in test [18]. Further, the percent response of DMSO control in test [13] is 94.5% (inactive). In addition, the GFP response, % of DMSO in [15] is 105% (inactive); in [19], 88.9% (inactive); in test [19] (setting [21]), 85.2%; in test [19] (setting [22]), 89.3%. For the same compound, the GFP response relative to DMSO in [17] was 118% (inactive); in test [17] (setting [23]), 115%; in test [17] (setting [24]), 123%. The same compound returned a double positive events in [20] of 59.5%. Besides, the vesicle binding response in test [20] is 108% (inactive).

The record behind these values is PubChem BioAssay.
